Screening results from PubChem.
This is a sample that favours compounds with a hit; in the whole collection about 0.3% have one here.
CCT modulator = modulators of cytosolic chaperonin (CCT/TRiC) activity | purified chaperonin ATPase assay, HTRF ADP detection, 30 min | activity change, % (no concentration beside the values), hits read low | 360,000 compounds, 0.3% hits; in the data active = activity change below about -30%; note: % is set by controls: 0 for no effect and ±100 for the full control effect
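First, chaperonin was dispensed at 40 nM or 20 nM final depending on batch activity. Next, compounds were pinned at 76 uM and ATP added at 10 uM. After 30 min at 37 °C, ADP detection reagents ran 30 min at ambient temperature.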
S-ASM inh = human S-ASM enzyme inhibition; P17405; placental ASM, HMU-PC fluorogenic substrate, 60 min; Potency, µM (titrated, usually from 57.5 µM), without a hit: at the highest dose activity change, negative = inhibition, usual class: inhibitors; 340,000 compounds, 0.006% hits; AID 504937; note: potency is the fitted concentration of half-maximal effect
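qHTS format. ASM enzyme prepared from human placenta hydrolyses the fluorogenic substrate HMU-PC0 (9 uM final) over 60 min at 37 °C after a 10 min compound preincubation.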
Mm-Cpn inhibitor = inhibitors of Methanococcus maripaludis chaperonin TRiC (MmCpn). Potency, µM (series often up to 76.9 µM), inactives show at the top dose activity, negative = inhibition, hits mostly inhibitors. purified Mm-Cpn ATPase, ADP Transcreener TR-FRET. 330,000 compounds, 0.031% hits; note: potency is the fitted concentration of half-maximal effect; % is set by controls: 0 for no effect and ±100 for the full control effect; nearly all actives have a fitted effect of over 80% in size
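Quantitative HTS used 25 nM Mm-CPN and 10 uM ATP in magnesium/KCl Tris buffer, pH 7.4, with 1 mM DTT. Hydrolysis ran 30 min at 37°C; ADP was read by HTRF.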
USP2a block = blocks human ubiquitin-specific protease USP2a; O75604; USP2 core, Ub-CHOP2 coupled fluorogenic reporter, 485/531; Potency, µM (titrated, usually from 38.3 µM), for inactives: top-dose activity change, negative = inhibition, hits mostly inhibitors; 330,000 compounds, 0.01% hits;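 note: potency is the fitted concentration of half-maximal effect; plate controls were DMSO wells for no effect and full inhibition by NEM control for full effect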
Target sequence (O75604 whole entry, looked up): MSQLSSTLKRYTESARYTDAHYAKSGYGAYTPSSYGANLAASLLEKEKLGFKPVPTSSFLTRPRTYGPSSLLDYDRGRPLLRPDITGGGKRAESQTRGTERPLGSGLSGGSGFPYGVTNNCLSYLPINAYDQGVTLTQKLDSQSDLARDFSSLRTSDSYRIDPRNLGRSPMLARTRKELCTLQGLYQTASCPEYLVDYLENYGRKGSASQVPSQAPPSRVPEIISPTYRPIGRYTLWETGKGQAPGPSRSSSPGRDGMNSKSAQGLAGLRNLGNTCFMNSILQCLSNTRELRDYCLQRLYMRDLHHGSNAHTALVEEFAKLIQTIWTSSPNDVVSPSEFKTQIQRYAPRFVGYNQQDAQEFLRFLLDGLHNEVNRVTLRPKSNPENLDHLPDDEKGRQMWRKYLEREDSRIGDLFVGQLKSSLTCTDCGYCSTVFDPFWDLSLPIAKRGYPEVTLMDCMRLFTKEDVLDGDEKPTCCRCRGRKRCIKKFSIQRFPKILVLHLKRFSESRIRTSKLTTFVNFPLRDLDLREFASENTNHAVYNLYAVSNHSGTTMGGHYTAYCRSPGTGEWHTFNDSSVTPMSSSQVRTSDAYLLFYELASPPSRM
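Deubiquitinase activity read as fluorescence (485/531 nm) after Ub-CHOP2 cleavage activates the enterokinase reporter on its substrate; USP2 core 10nM, Ub-CHOP2 and substrate 25nM each, 30min compound preincubation then 60min RT; data normalized to NEM, curves fitted.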
Active calls of the source: *; ? = inconclusive; nt = no result shown. Unless noted, calls come from the whole dose curve; as a rule, active = well fitted curve in the direction sought with a large enough effect; inconclusive = small, poorly fitted or top-dose-only effect, or another doubt; inactive = no such curve, though single readings can be large; an effect the other way counts as inactive or inconclusive.

SMILES	CCT modulator	S-ASM inh	Mm-Cpn inhibitor	USP2a block
CCOC(=O)CN1C(=O)N[C@@H](c2ccco2)C(C(C)=O)=C1C	1	0%	nt	nt
CC(OC(=O)/C=C/c1cccc(C(F)(F)F)c1)C(=O)NC1CCCCC1C (stereo unspecified)	-1	1%	1%	5%
COc1ccc([N+](=O)[O-])cc1NC(=O)CCCOc1ccccc1	0	-2%	-2%	1%
CCN(CC)S(=O)(=O)c1ccc(C)c(NC(=O)COC(=O)C=C(C)C)c1	0	2%	0%	1%
Cc1ccc(CNC(=O)c2oc3ccc(S(=O)(=O)N4CCOCC4)cc3c2C)cc1	-3	-6%	-3%	-2%
Cc1ccc(-c2nn(-c3ccccc3)cc2CSC(=N)N)cc1	-59*	-4%	0%	3%
C#CCn1c(O)c(N=NC(=O)C(O)c2ccccc2)c2ccccc21 (stereo unspecified)	-3	0%	-1%	-1%
COc1ccc(NC(=O)c2cc3c(=O)n(C)c4ccccc4c3n2C)cc1OC	-32*	?	2%	3%
CCOc1ccc2[nH]c(=O)c(CN(CCO)C(c3nnnn3C3CCCCC3)C(C)C)cc2c1 (stereo unspecified)	-2	36%	-4%	2%
CCn1c(C(=O)NC2CCC(C)CC2)cc2sccc21 (stereo unspecified)	-80*	-3%	0%	2%
CC(=O)c1c(C)nc(-c2ccccc2)nc1NC(=O)Cc1ccccc1	1	-2%	0%	10%
COc1ccccc1C(CNc1ncccc1[N+](=O)[O-])N(C)C (stereo unspecified)	1	-5%	0%	3%
O=C1CN(S(=O)(=O)c2ccc([N+](=O)[O-])cc2)CC(=O)N1	-52*	6%	-2%	2%
COc1ccccc1-c1sc2ccccc2c1-c1ccc(OCCN2CCOCC2)cc1	0	-19%	40µM*	-1%
O=c1[nH]c2ccc(Cl)cc2c(=O)n1Cc1ccco1	-2	7%	1%	3%
CCc1nnc(NC(=O)CCn2cnc3ccccc3c2=O)s1	-31*	11%	0%	-4%
O=C1C2=C(C(c3ccccc3)=NCCN2)C(c2cccc([N+](=O)[O-])c2)N1c1ccccc1 (stereo unspecified)	-1	8%	-1%	1%
COc1cc(NC(=O)COc2cc3oc(=O)cc(C)c3cc2Cl)cc(OC)c1OC	-59*	3%	1%	3%
COc1ccc(Cc2nc3ccc(C(=O)N(C)Cc4cc(C)[nH]n4)cc3o2)cc1OC	-70*	3%	-8%	4%
C/C(CC(=O)Nc1ccc(Cl)c(Cl)c1)=N\NC(N)=S	0	-4%	2%	0%
C=CCNC(=S)NNc1nc(Nc2ccccc2)nc(N2CCCCC2)n1	-1	-6%	0%	1%
O=C(NCCCn1ccnc1)C(=O)NCC1OCCN1S(=O)(=O)c1ccc(F)cc1 (stereo unspecified)	-1	9%	1%	6%
CCOC(=O)C1CCN(C(=O)COC(=O)COc2ccc(Cl)cc2)CC1	-30*	0%	4%	2%
C=C(C)C(=O)Nc1cccc(C2=NOC3(C2)C[C@H](C(N)=O)N(C(=O)/C=C/C)C3)c1 (stereo partly specified)	-50*	1%	-5%	8%
Cc1nc2ccccc2nc1-c1ccc([N+](=O)[O-])cc1	1	-1%	nt	nt
SMILES	CCT modulator	S-ASM inh	Mm-Cpn inhibitor	USP2a block
CSc1nc(SCCO)c2sc3nc(-c4ccco4)c4c(c3c2n1)CC(C)(C)OC4	0	91%	-16%	10µM*
CC(C)c1nnc(NC(=O)CCC(=O)N2CCN(c3ccc(Cl)cc3)CC2)s1	-2	-2%	-1%	-1%
N#Cc1cccc(C(=O)OCC(=O)NC(=O)NC2CCCCC2)c1	-42*	1%	0%	1%
CCOC(=O)c1c(C)[nH]c(C(=O)/C(C#N)=C/c2ccc(OCC)cc2)c1C	-119*	-23%	0%	2%
Cc1nnc(SCC(=O)N2CC(C)OC(C)C2)n1-c1ccccc1 (stereo unspecified)	-1	-2%	-3%	2%
O=C(Nc1ccc(F)cc1)c1cccc(N2C(=O)c3ccccc3C2=O)c1	-2	-5%	-2%	1%
Cc1ccc2c(C(=O)N3CCN(c4ccccc4)CC3)cc(-c3cccnc3)nc2c1C	-43*	-6%	-2%	-1%
CCOC(=O)Cn1c(-c2cccnc2Cl)nc2cc(Cl)c(Cl)cc21	1	1%	-2%	0%
CCCCN(CCCC)C(=S)N/N=C/c1c(C)[nH]n(-c2ccccc2)c1=O	-89*	-6%	2%	-2%
CC(C)(C)c1nnc(NC(=O)COc2ccc3c(c2)OCO3)s1	-1	4%	1%	0%
Cc1ccc(S(=O)(=O)c2nc(Nc3ccccc3)sc2Cl)cc1	0	-14%	-4%	-1%
Cc1cc(C(=O)OCC(=O)N2CCCCCC2)ccc1[N+](=O)[O-]	5	1%	0%	-1%
COc1cnn(-c2ccc(F)cc2)c(=O)c1Br	-66*	1%	-22%	3%
